# Experimental data taken from PubChem BioAssay AID1159580 (chemical genetic matrix, 2015).
# Out of some 5,500 compounds screened, about 2,000 (36%) were called active. Inconclusive results (about 18%) are left out. The list shows a part of the results. Unmarked numbers belong to inactive results. No stated cut-off is given here; in the data, active means normalized growth mostly below about 0.91 (no sharp cut-off); inconclusive means no clear call, values can overlap the other calls; inactive means mostly above about 0.92.
# Assay: chemical genetic growth profiling, strain panel (AID 1159580);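 further: tested at 20 µM; growth read once vehicle control cultures reached saturation at 30 °C; 1 = growth at the plate median or of vehicle wells; lower values mean less growth of the strain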
# Settings: growth OD
smiles,measurement,setting,value
CC1[C@H](C)OC(=O)CC(O)CC(O)CC(O)CCC(O)C(O)C[C@]2(O)CC(O)C(C(=O)O)C(CC(OC3O[C@H](C)[C@@H](O)[C@H](N)[C@@H]3O)/C=C/C=C/C=C/C=C/CC/C=C/C=C/[C@H](C)[C@H]1O)O2 (stereo partly specified),normalized growth,"S. cerevisiae deletion strains, locus YKL009W, strain mrt4, active compounds read low",0.0887 (active)
same,normalized growth,"S. cerevisiae deletion strains, locus YKL068W, active compounds read low",0.0555 (active)
same,normalized growth,"S. cerevisiae deletion strains, locus YKL085W, strain MDH1 (second series), active compounds read low",0.0538 (active)
same,normalized growth,"S. cerevisiae deletion strains, locus YKL085W, strain MDH1, active compounds read low",0.0538 (active)
same,normalized growth,"S. cerevisiae deletion strains, locus YKL160W, strain elf1, active compounds read low",0.952
same,normalized growth,"S. cerevisiae deletion strains, locus YKL190W, strain CNB1, active compounds read low",0.193 (active)
same,normalized growth,"S. cerevisiae deletion strains, locus YKR001C, strain vps1, active compounds read low",0.0857 (active)
same,normalized growth,"S. cerevisiae deletion strains, locus YKR026C, strain gcn3, active compounds read low",0.0734 (active)
same,normalized growth,"S. cerevisiae deletion strains, locus YKR091W, strain srl3, active compounds read low",0.986
same,normalized growth,"S. cerevisiae deletion strains, locus YLL001W, strain dnm1, active compounds read low",0.759 (active)
same,normalized growth,"S. cerevisiae deletion strains, locus YLL026W, active compounds read low",0.446 (active)
same,normalized growth,"S. cerevisiae deletion strains, locus YLL041C, strain sdh2, active compounds read low",0.913 (active)
same,normalized growth,"S. cerevisiae deletion strains, locus YLR027C, strain aat2, active compounds read low",0.633 (active)
same,normalized growth,"S. cerevisiae deletion strains, locus YLR039C, strain RIC1, active compounds read low",0.0871 (active)
same,normalized growth,"S. cerevisiae deletion strains, locus YLR058C, strain SHM2, active compounds read low",0.374 (active)
same,normalized growth,"S. cerevisiae deletion strains, locus YLR102C, strain apc9, active compounds read low",0.283 (active)
same,normalized growth,"S. cerevisiae deletion strains, locus YLR113W, strain HOG1, active compounds read low",0.124 (active)
same,normalized growth,"S. cerevisiae deletion strains, locus YLR221C, strain rsa3, active compounds read low",0.36 (active)
same,normalized growth,"S. cerevisiae deletion strains, locus YLR258W, strain gsy2, active compounds read low",0.857 (active)
same,normalized growth,"S. cerevisiae deletion strains, locus YLR262C, strain YPT6 (second series), active compounds read low",0.799 (active)
same,normalized growth,"S. cerevisiae deletion strains, locus YLR262C, strain YPT6, active compounds read low",0.0948 (active)
same,normalized growth,"S. cerevisiae deletion strains, locus YLR268W, strain sec22, active compounds read low",0.119 (active)
same,normalized growth,"S. cerevisiae deletion strains, locus YLR320W, strain mms22, active compounds read low",1
same,normalized growth,"S. cerevisiae deletion strains, locus YLR330W, strain CHS5, active compounds read low",0.176 (active)
same,normalized growth,"S. cerevisiae deletion strains, locus YLR342W, strain FKS1 (second series), active compounds read low",0.126 (active)
same,normalized growth,"S. cerevisiae deletion strains, locus YLR342W, strain FKS1, active compounds read low",0.376 (active)
same,normalized growth,"S. cerevisiae deletion strains, locus YLR357W, strain rsc2, active compounds read low",0.123 (active)
same,normalized growth,"S. cerevisiae deletion strains, locus YLR370C, strain arc18, active compounds read low",0.0729 (active)
same,normalized growth,"S. cerevisiae deletion strains, locus YLR371W, strain rom2, active compounds read low",0.112 (active)
same,normalized growth,"S. cerevisiae deletion strains, locus YLR384C, strain iki3, active compounds read low",0.907 (active)
same,normalized growth,"S. cerevisiae deletion strains, locus YLR418C, strain cdc73, active compounds read low",0.202 (active)
same,normalized growth,"S. cerevisiae deletion strains, locus YML016C, strain PPZ1, active compounds read low",0.841 (active)
same,normalized growth,"S. cerevisiae deletion strains, locus YML032C, strain rad52, active compounds read low",0.333 (active)
same,normalized growth,"S. cerevisiae deletion strains, locus YML120C, strain ndi1, active compounds read low",0.0634 (active)
same,normalized growth,"S. cerevisiae deletion strains, locus YML124C, strain tub3, active compounds read low",0.103 (active)
same,normalized growth,"S. cerevisiae deletion strains, locus YMR058W, strain fet3, active compounds read low",0.318 (active)
same,normalized growth,"S. cerevisiae deletion strains, locus YMR078C, strain ctf18, active compounds read low",0.612 (active)
same,normalized growth,"S. cerevisiae deletion strains, locus YMR125W, strain sto1, active compounds read low",0.112 (active)
same,normalized growth,"S. cerevisiae deletion strains, locus YMR129W, active compounds read low",0.0795 (active)
same,normalized growth,"S. cerevisiae deletion strains, locus YMR205C, strain PFK2, active compounds read low",0.916
same,normalized growth,"S. cerevisiae deletion strains, locus YMR223W, strain ubp8, active compounds read low",0.0876 (active)
same,normalized growth,"S. cerevisiae deletion strains, locus YMR231W, strain pep5, active compounds read low",0.839 (active)
same,normalized growth,"S. cerevisiae deletion strains, locus YMR263W, strain SAP30, active compounds read low",0.0585 (active)
same,normalized growth,"S. cerevisiae deletion strains, locus YMR307W, strain GAS1, active compounds read low",0.103 (active)
same,normalized growth,"S. cerevisiae deletion strains, locus YNL067W, strain RPL9B, active compounds read low",0.0572 (active)
same,normalized growth,"S. cerevisiae deletion strains, locus YNL071W, strain lat1, active compounds read low",0.885 (active)
same,normalized growth,"S. cerevisiae deletion strains, locus YNL128W, strain TEP1, active compounds read low",0.0617 (active)
same,normalized growth,"S. cerevisiae deletion strains, locus YNL153C, strain GIM3, active compounds read low",0.0492 (active)
same,normalized growth,"S. cerevisiae deletion strains, locus YNL183C, strain NPR1, active compounds read low",0.00104 (active)
same,normalized growth,"S. cerevisiae deletion strains, locus YNL209W, strain ssb2, active compounds read low",0.816 (active)
same,normalized growth,"S. cerevisiae deletion strains, locus YNL233W, strain BNI4, active compounds read low",0.135 (active)
same,normalized growth,"S. cerevisiae deletion strains, locus YNL248C, strain rpa49, active compounds read low",0.104 (active)
same,normalized growth,"S. cerevisiae deletion strains, locus YNL250W, strain rad50, active compounds read low",0.0643 (active)
same,normalized growth,"S. cerevisiae deletion strains, locus YNL271C, strain bni1, active compounds read low",0.0657 (active)
same,normalized growth,"S. cerevisiae deletion strains, locus YNL298W, strain CLA4, active compounds read low",0.0613 (active)
same,normalized growth,"S. cerevisiae deletion strains, locus YNL307C, strain MCK1, active compounds read low",0.0855 (active)
same,normalized growth,"S. cerevisiae deletion strains, locus YNL322C, strain KRE1 (second series), active compounds read low",0.695 (active)
same,normalized growth,"S. cerevisiae deletion strains, locus YNL322C, strain KRE1, active compounds read low",0.0469 (active)
same,normalized growth,"S. cerevisiae deletion strains, locus YNR049C, strain mso1, active compounds read low",0.951
same,normalized growth,"S. cerevisiae deletion strains, locus YNR052C, strain pop2, active compounds read low",0.0638 (active)
same,normalized growth,"S. cerevisiae deletion strains, locus YOL006C, strain TOP1, active compounds read low",0.276 (active)
same,normalized growth,"S. cerevisiae deletion strains, locus YOL012C, strain htz1",0.206
same,normalized growth,"S. cerevisiae deletion strains, locus YOL147C, strain pex11, active compounds read low",0.111 (active)
same,normalized growth,"S. cerevisiae deletion strains, locus YOR001W, strain rrp6, active compounds read low",0.102 (active)
same,normalized growth,"S. cerevisiae deletion strains, locus YOR061W, strain CKA2, active compounds read low",0.41 (active)
same,normalized growth,"S. cerevisiae deletion strains, locus YOR069W, strain VPS5, active compounds read low",0.156 (active)
same,normalized growth,"S. cerevisiae deletion strains, locus YOR070C, strain gyp1, active compounds read low",0.95
same,normalized growth,"S. cerevisiae deletion strains, locus YOR080W, strain dia2, active compounds read low",0.826 (active)
same,normalized growth,"S. cerevisiae deletion strains, locus YOR083W, strain WHI5, active compounds read low",0.798 (active)
same,normalized growth,"S. cerevisiae deletion strains, locus YOR106W, strain vam3, active compounds read low",0.284 (active)
same,normalized growth,"S. cerevisiae deletion strains, locus YOR136W, strain idh2, active compounds read low",0.221 (active)
same,normalized growth,"S. cerevisiae deletion strains, locus YOR144C, strain elg1, active compounds read low",0.123 (active)
same,normalized growth,"S. cerevisiae deletion strains, locus YOR184W, strain ser1, active compounds read low",0.0785 (active)
same,normalized growth,"S. cerevisiae deletion strains, locus YOR231W, strain MKK1, active compounds read low",0.105 (active)
same,normalized growth,"S. cerevisiae deletion strains, locus YOR265W, strain rbl2, active compounds read low",0.887 (active)
same,normalized growth,"S. cerevisiae deletion strains, locus YOR270C, strain vph1, active compounds read low",0.837
same,normalized growth,"S. cerevisiae deletion strains, locus YOR290C, strain snf2, active compounds read low",1.01
same,normalized growth,"S. cerevisiae deletion strains, locus YOR316C, strain cot1, active compounds read low",0.236 (active)
same,normalized growth,"S. cerevisiae deletion strains, locus YPL051W, strain arl3, active compounds read low",0.885 (active)
same,normalized growth,"S. cerevisiae deletion strains, locus YPL055C, strain LGE1, active compounds read low",0.0909 (active)
same,normalized growth,"S. cerevisiae deletion strains, locus YPL078C, strain atp4, active compounds read low",0.757 (active)
same,normalized growth,"S. cerevisiae deletion strains, locus YPL106C, strain sse1, active compounds read low",0.229 (active)
same,normalized growth,"S. cerevisiae deletion strains, locus YPL240C, strain hsp82, active compounds read low",0.943
same,normalized growth,"S. cerevisiae deletion strains, locus YPL241C, strain CIN2, active compounds read low",0.182 (active)
same,normalized growth,"S. cerevisiae deletion strains, locus YPL256C, strain CLN2, active compounds read low",0.116 (active)
same,normalized growth,"S. cerevisiae deletion strains, locus YPR119W, strain clb2, active compounds read low",0.271 (active)
same,normalized growth,"S. cerevisiae deletion strains, locus YPR141C, strain kar3, active compounds read low",0.0655 (active)
same,normalized growth,"S. cerevisiae deletion strains, locus YPR163C, strain tif3, active compounds read low",0.152 (active)
same,normalized growth,"S. cerevisiae deletion strains, locus YPR167C, strain met16, active compounds read low",0.0932 (active)
same,normalized growth,"S. cerevisiae deletion strains, strain wtn01, active compounds read low",0.0877 (active)
same,normalized growth,"S. cerevisiae strains, strain wild type, active compounds read low",0.0547 (active)
